The values below come from PubChem BioAssay (NCATS).

Molecules are shown by their SMILES. Records with an inconclusive call do not appear. Activity calls are given as the source filed them. Unless noted, calls come from the whole dose curve; as a rule, active = well fitted curve in the direction sought with a large enough effect; inconclusive = small, poorly fitted or top-dose-only effect, or another doubt; inactive = no such curve, though single readings can be large; an effect the other way counts as inactive or inconclusive.

Experiment [1] concerns the target Glutathione peroxidase 1 (Homo sapiens) (UniProt P07203). In words: Primary qHTS Assay for Inhibitors of Recombinant Selenoprotein Glutathione Peroxidase 1 (GPX1) (AID 1845191). For activity, negative = inhibition: % is set by controls: 0 for no effect and ±100 for the full control effect. Note: nearly all actives have a fitted effect of over 65% in size. In short, it runs like this: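 Recombinant GPX1 (10 nM final) was preincubated with compound for 30 min at room temperature, then reacted with 1 mM GSH, 0.5 mM CHP, 0.5 mM NADPH and 100 nM glutathione reductase; NADPH fluorescence (340/450 nm) was read at 0 and 15 min.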

Experiment [2] has as its target Phospholipid hydroperoxide glutathione peroxidase GPX4 (Homo sapiens) (UniProt P36969). As to the kind of experiment: Primary qHTS Assay for Inhibitors of Recombinant Selenoprotein Glutathione Peroxidase 4 (GPX4) (AID 1845192). Note: nearly all actives have a fitted effect of over 65% in size. Summed up:
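GR-coupled readout: 100 nM GR, 1 mM GSH, 0.5 mM NADPH; NADPH fluorescence (ex 340/em 450 nm) read at t=0 and after 15 min RT. GPX4 200 nM, preincubated 30 min with compound; substrate 0.5 mM CHP.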

Experiment [3] in a line: qHTS profiling for inhibitors of Plasmodium falciparum proliferation (AID 504749).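 For activity, negative = inhibition: 0% = DMSO vehicle and full inhibition = artemisinin control.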 Note: nearly all actives have a fitted effect of over 60% in size. Note: potency is the fitted concentration of half-maximal effect. The conditions noted are these: P. falciparum in erythrocytes, SYBR Green DNA, 72 h. In short, it runs like this: (§1)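 P. falciparum-infected erythrocytes (0.3% parasitemia, 2.5% hematocrit final) were exposed to compounds for 72 h at 37 C in 5% CO2, then lysed with SYBR Green buffer overnight at room temperature; parasite DNA fluorescence was normalized to artemisinin and DMSO controls.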
In general terms: qHTS replaces the single test concentration by a dilution series.

For the next experiment, the system named is 7G8. The experiment is described as above. As to conditions: P. falciparum in erythrocytes, SYBR Green DNA, 72 h; series mostly up to 28.7 µM. Summed up:
as §1

Experiment [4] is described as follows: qHTS drug screen for cell cycle checkpoint inhibitors in PARPi-resistant BRCA-mutant ovarian cancer cell lines. (AID 1963452; calls by dose curve). The conditions noted are these: PEO1/OlaR viability, CellTiter-Glo luminescence, 96 h, stronger effect = lower value. Summed up: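 PEO1, PEO4 and PEO1/OlaR ovarian cancer cells, 600 per well, exposed 96 h at 37C to a dilution series. Viability read by CellTiter-Glo luminescence, normalized to DMSO and empty wells; activity summarized as Z-AUC.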

The subject of a further experiment is 3D7. As to the kind of experiment: qHTS profiling for inhibitors of Plasmodium falciparum proliferation (AID 504749).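 For activity, negative = inhibition: 0% = DMSO vehicle and full inhibition = artemisinin control.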 Note: nearly all actives have a fitted effect of over 60% in size. Note: potency is the fitted concentration of half-maximal effect. As to conditions: P. falciparum in erythrocytes, SYBR Green DNA, 72 h; series mostly up to 28.7 µM. Summed up: as §1
The target in experiment [5] is Luciferin 4-monooxygenase (Photinus pyralis) (UniProt P08659). In words: Primary firefly luciferase (FLuc) qHTS assay for identification of artifact compounds. (AID 1845220). Note: nearly all actives have a fitted effect of over 60% in size. Summed up: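 Reaction readout was CCD-imaged luminescence, taken 5 min after adding 10 nM purified firefly enzyme to compound-treated wells holding 10 uM luciferin and ATP in pH 7.6 buffer.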

A short description of experiment [6]: Primary fluorescence-based thiol-reactive (MSTI) qHTS assay for identification of artifact compounds. (AID 1845221).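 Note: thiol-reactive compounds lower the probe fluorescence signal; nearly all actives have a fitted effect of over 65% in size.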 In short, it runs like this: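 MSTI probe at 4 uM final in 2% DMSO/PBS pH 7.4; compounds, 1 h at room temperature in dark. Fluorescence Ex/Em 525/598 nm, normalised to Acetyl-MSTI and MSTI, fitted to 4-parameter Hill.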
For experiment [7], the system named is Nanoluciferase (engineered Oplophorus gracilirostris luciferase). In words: Primary Nanoluciferase (NLuc) qHTS assay for identification of artifact compounds. (AID 1845222).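 Note: NLuc secreted into diluted conditioned medium of S16 cells; 0% = DMSO and -100% = no enzyme.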 Summed up: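 Concentration-response data were obtained by luminescence after 5 min with Nano-Glo substrate at 1:100. The enzyme was diluted S16 NLuc-expressing cell medium, preincubated with compound for 15 min at RT. Curves were fitted with a 4-parameter Hill model.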

Experiment [8] in a line: Primary redox qHTS assay for identification of artifact compounds. (AID 1845223).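 Note: 0% = DMSO and 100% = reference compound.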 In short, it runs like this: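 Amplex Red (25 uM) and HRP (250 mU/mL) in HBSS, with compounds for 15 min, then 250 uM DTT for 30 min, room temperature, dark. Fluorescence 525/598 nm read; normalized to DMSO and 10 uM DA3003; Hill fit.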
Where [9] appears, read: at 28.7 µM (top of the series), parasite line A.
The mark [10] stands for this setting: at 28.7 µM (top of the series), parasite line B.

Sequence of Glutathione peroxidase 1 (Homo sapiens) (P07203 whole entry, looked up): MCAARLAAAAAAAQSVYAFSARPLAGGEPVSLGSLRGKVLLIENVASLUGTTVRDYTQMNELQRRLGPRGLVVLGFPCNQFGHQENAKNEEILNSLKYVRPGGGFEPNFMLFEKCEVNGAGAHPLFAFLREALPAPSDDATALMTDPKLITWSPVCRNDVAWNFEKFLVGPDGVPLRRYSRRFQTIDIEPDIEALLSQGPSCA
Sequence of Phospholipid hydroperoxide glutathione peroxidase GPX4 (Homo sapiens) (P36969 whole entry, looked up): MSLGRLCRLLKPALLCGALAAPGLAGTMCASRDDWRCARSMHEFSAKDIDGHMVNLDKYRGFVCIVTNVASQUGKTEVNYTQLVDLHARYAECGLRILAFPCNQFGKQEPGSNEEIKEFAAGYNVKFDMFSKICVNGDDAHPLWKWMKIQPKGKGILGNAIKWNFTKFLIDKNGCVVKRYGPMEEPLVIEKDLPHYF

As for `O=c1[nH]c2ccccc2n1CCCN1CCN(C(c2ccccc2)c2ccccc2)CC1`, the Potency result in [1] and in [2] was “inactive” throughout. Further, the activity, negative = inhibition in experiment [3] (setting [9]) is -13.9% (inactive). For the same compound, in the experiment with 7G8, the Potency was 7.08 µM (active).

Take `CC[C@@H](C)[C@H]1O[C@]2(CC[C@@H]1C)C[C@@H]1C[C@@H](C/C=C(\C)[C@@H](O[C@H]3C[C@H](OC)[C@@H](O[C@H]4C[C@H](OC)[C@@H](O)[C@H](C)O4)[C@H](C)O3)[C@@H](C)/C=C/C=C3\CO[C@@H]4[C@H](O)C(C)=C[C@@H](C(=O)O1)[C@]34O)O2`: the Potency entry in experiment [2] was “inactive”.

On to `COc1cc(/C=C/C(=O)CC(=O)/C=C/c2ccc(O)c(OC)c2)ccc1O`, for which the Potency entry in experiment [1] was “inactive”. Moreover, the Z-AUC is -0.374 (inactive) in experiment [4], -0.396 in experiment [4] (measured here: PEO1 parental Z-AUC) and -0.434 in [4] (measured here: PEO4 Z-AUC). The Potency in the experiment on 3D7 is 10 µM (active); with 7G8 it was 11.2 µM (active).

As to `Nc1nc(OCC2CCCCC2)c2[nH]cnc2n1`, the Potency result in experiment [2] is “inactive”.

For `CCCCCCCCCCCCOCCO`, the Potency result in experiment [2] is “inactive”.

On to `COC(=O)C1=C(C)NC(C)=C(C(=O)OCC(C)=O)C1c1ccccc1[N+](=O)[O-]` (stereo unspecified), for which the Potency result in experiment [2] is “inactive”.

As for `Nc1c(CC(=O)O)cccc1C(=O)c1ccc(Br)cc1`, the Potency entry (in [1]; in experiment [2]; with 3D7; in the experiment with 7G8) was “inactive” each time. Moreover, the activity, negative = inhibition in [3] (setting [9]) was 12.5% (inactive); in experiment [3] (setting [10]), 11.2% (inactive).

As to `Cc1c(C(=O)O)c(O)cc2c1C(=O)c1c(O)c([C@@H]3O[C@H](CO)[C@@H](O)[C@H](O)[C@H]3O)c(O)c(O)c1C2=O`, the Potency entry in [2] is “inactive”.

For `CCCCN(CC)c1nc(C)nc2c1c(C)cn2-c1c(C)cc(C)cc1C`, the Potency result in experiment [2], in experiment [5] and in experiment [7] was “inactive” throughout. Moreover, the result in experiment [6] and in experiment [8] was inactive.

As to `CC(N)C(=O)OC(C)(C)Cc1ccc(Cl)cc1` (stereo unspecified), the Potency entry (in experiment [1]; in experiment [2]; in the experiment with 3D7) was “inactive” throughout. Also, the results for the activity, negative = inhibition in experiment [3] (setting [9]) and in experiment [3] (setting [10]) were 3.68% (inactive) and 0.818% (inactive), respectively. For the same compound, in the experiment with 7G8, the Potency is 10 µM (active).

Take `O=C(O)[C@H](CC(=O)N1C[C@H]2CCCC[C@H]2C1)Cc1ccccc1`: the Potency result (in experiment [2]; in [5]; in experiment [7]; with 3D7; in the experiment with 7G8) was “inactive” each time. The compound was called inactive in experiment [6] and in [8]. Besides, the activity, negative = inhibition is 9.74% (inactive) in experiment [3] (setting [9]) and 2.21% (inactive) in experiment [3] (setting [10]).

`CCCCCCCCCCCCCCCC(=O)OC(C)C`: the Potency result (in [1]; in experiment [2]; in the experiment with 3D7; in the experiment on 7G8) was “inactive” each time.

Consider `COC(=O)C1=C(C)NC(C)=C(C(=O)OC)C1c1cccc(NC(=O)NCCCN2CCC(c3cccc(OC)c3)CC2)c1`, for which the Potency result in experiment [2], in experiment [5] and in experiment [7] was “inactive” in each case. Further, the outcome in experiment [6] and in experiment [8] was inactive.

In the case of `Cc1onc(-c2c(F)cccc2Cl)c1C(=O)N[C@@H]1C(=O)N2[C@@H]1SC(C)(C)[C@@H]2C(=O)O`, the Potency entry in experiment [2], in experiment [5] and in [7] was “inactive” throughout. Moreover, in [6], the outcome was inactive.

With `C#CC1(O)CC[C@H]2[C@@H]3CCC4=CCCC[C@@H]4[C@H]3CC[C@@]21C` (stereo partly specified), the Potency result in experiment [2] is “inactive”.

Turning to `Nc1nc(SCc2ccc([N+](=O)[O-])cc2)c2ncn([C@@H]3O[C@H](CO)[C@@H](O)[C@H]3O)c2n1`, the Potency result in experiment [2] is “inactive”.

Take `O=C1NC(=O)/C(=C/c2ccc(-c3ccc(F)cc3O)o2)S1`: the Potency result in experiment [2] was “inactive”.

Consider `c1ccc(-c2ccccn2)nc1`, for which the Potency entry in experiment [2] is “inactive”.

With `C=C[C@H]1CN2CC[C@@H]1C[C@@H]2[C@@H](O)c1ccnc2ccc(OC)cc12`, in experiment [2], the Potency result is “inactive”.

In the case of `CCOC(=O)c1ccccc1O`, the Potency result (in [1]; in experiment [2]; in the experiment on 3D7; in the experiment with 7G8) was “inactive” throughout. Moreover, the activity, negative = inhibition in experiment [3] (setting [9]) is 4.06% (inactive); in experiment [3] (setting [10]) it was 15.6% (inactive).

In the case of `CCCSc1ccc2nc(NC(=O)OC)[nH]c2c1`, the Potency result (in [1]; in experiment [2]; with 3D7; with 7G8) was “inactive” in each case. Besides, the activity, negative = inhibition is -19.4% (inactive) in experiment [3] (at 12.8 µM (top of the series), parasite line A) and -12.4% (inactive) in [3] (at 12.8 µM (top of the series), parasite line B).
